Compounds with a hit are over-represented: about 3% of the library has one in this group of screens.
GCN5L2 inh: GCN5L2 (KAT2A) acetyltransferase inhibition. actives 0.21% (n = 390,000). GCN5L2 HAT assay, ThioGlo1 CoA-SH fluorescence. Potency, µM (titrated, usually from 58.9 µM), hits mostly inhibitors
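ThioGlo1-coupled HAT assay: 20nM GCN5L2, 70uM acetyl-CoA, 75uM H3(1-25) peptide, pH 7.5. Fluorescence read at 340/540nm at start and after 20 min at room temperature.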
PLK1 PBD block: inhibitors of human PLK1 polo-box domain binding | actives 2.8% (n = 360,000) | Plk1 PBD binding of FITC phosphopeptide, fluorescence polarization | AID 720504 | Potency, µM, hits mostly inhibitors; also: series mostly up to about 57 µM; nearly all actives have a fitted effect of over 65% in size
USP1-UAF1 inh: USP1/UAF1 (human) deubiquitinase inhibition; AID 743255; actives 0.23% (n = 390,000); Potency, µM (series often up to 57.1 µM), most hits filed as inhibitors; recombinant USP1/UAF1, Ub-Rhodamine cleavage fluorescence; O94782; also: nearly all actives have a fitted effect of over 60% in size
Target sequence (O94782 whole entry, looked up): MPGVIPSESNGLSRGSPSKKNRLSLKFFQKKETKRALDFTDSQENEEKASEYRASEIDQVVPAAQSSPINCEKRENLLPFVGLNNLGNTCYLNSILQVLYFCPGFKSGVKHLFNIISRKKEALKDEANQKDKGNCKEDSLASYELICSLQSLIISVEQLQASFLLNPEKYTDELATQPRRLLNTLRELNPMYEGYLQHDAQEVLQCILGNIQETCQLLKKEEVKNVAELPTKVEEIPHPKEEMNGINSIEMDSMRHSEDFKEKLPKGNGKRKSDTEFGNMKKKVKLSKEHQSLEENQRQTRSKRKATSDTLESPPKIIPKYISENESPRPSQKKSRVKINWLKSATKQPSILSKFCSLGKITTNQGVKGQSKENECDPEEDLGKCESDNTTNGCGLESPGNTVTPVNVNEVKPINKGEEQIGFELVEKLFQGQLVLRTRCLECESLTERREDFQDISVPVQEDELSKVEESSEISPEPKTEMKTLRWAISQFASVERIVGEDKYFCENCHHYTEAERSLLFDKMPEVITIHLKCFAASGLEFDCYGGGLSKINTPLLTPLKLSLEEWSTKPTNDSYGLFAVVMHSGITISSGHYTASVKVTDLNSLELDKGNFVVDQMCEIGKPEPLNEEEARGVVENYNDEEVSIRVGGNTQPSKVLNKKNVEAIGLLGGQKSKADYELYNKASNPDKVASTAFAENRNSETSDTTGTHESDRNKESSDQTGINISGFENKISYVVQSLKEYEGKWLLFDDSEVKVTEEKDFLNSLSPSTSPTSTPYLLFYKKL
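High-throughput fluorogenic screen: 1nM USP1/UAF1 complex, Ub-Rho substrate 150nM final, 50mM HEPES pH 7.8 with 0.5mM EDTA, 0.1 mg/ml BSA, 1mM TCEP and 0.01% Tween-20.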
VDR inh: inhibitors of human vitamin D receptor. VDR-SRC2-3 peptide fluorescence polarization, 2 h. actives 0.93% (n = 400,000). P11473. AID 504847. Potency, µM, most hits filed as inhibitors
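FP read-out; VDR + SRC2-3 coactivator peptide; 23 nl compound by pintool; 2 h RT incubation; reagents held at 4 deg C, protected from light.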
PTAP TSG101 blk: blocks PTAP/TSG101 interaction to inhibit HIV-1 budding. AID 493005. Q99816. Fluorescence polarization, FITC-PTAP peptide / Tsg101 binding. 340,000 tested, under 10 active. Potency, µM (series often up to 115 µM), most hits filed as inhibitors; active = well fitted inhibition curve with a large enough effect in the main read-out, with a control signal flat, not every such curve was filed as active; inconclusive = small, poorly fitted or top-dose-only effect, or effect the other way, or a change in a side signal; inactive = no such curve, though single readings can be large or run the other way
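Tsg101 binding domain (10 uM final) was mixed with compound and a FITC-labeled PTAP peptide (50 nM final) in HEPES pH 7.5 buffer with NaCl, Tween 20, EDTA and TCEP; fluorescence polarization was read after 20 min at r.t.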
A number is an active result; i = inactive; ? = inconclusive; nt = not tested or not shown. Unless noted, calls follow the shape of the dose curve; as a rule, active = well fitted curve in the direction sought with a large enough effect; inconclusive = small, poorly fitted or top-dose-only effect, or another doubt; inactive = no such curve, though single readings can be large; an effect the other way counts as inactive or inconclusive.

SMILES	GCN5L2 inh	PLK1 PBD block	USP1-UAF1 inh	VDR inh	PTAP TSG101 blk
Cc1cc(C)c2c(=O)n(CC(=O)N3CCC(Cc4ccccc4)CC3)sc2n1	i	nt	nt	nt	nt
Cc1cccc(N(Cc2cc3ccccc3[nH]c2=O)S(C)(=O)=O)c1	i	i	i	i	i
O=C(Nc1ccc(F)cc1F)c1cccnc1	i	27µM	i	i	i
Cc1ccc(NC(=O)c2ccc3snnc3c2)cc1	i	i	i	i	i
CC(=O)c1cccc(NC(=O)c2cc(=O)[nH]c3ccccc23)c1	i	19µM	i	i	i
CCOC(=O)c1c[nH]c2cc(OCC(C)C)c(OCC(C)C)cc2c1=O	i	nt	nt	i	nt
CCN1C(=O)c2cccc3c(N)ccc(c23)C1=O	i	3µM	i	i	?
COc1ccc(CNC(=O)CCNS(=O)(=O)c2cc(Br)cnc2N)cc1	i	3.4µM	i	?	i
Cc1ccc(Cl)cc1NC(=O)C1CCN(c2nc3ccccc3n3cccc23)CC1	i	nt	?	i	nt
O=C1CCCCCN1Sc1ccccc1	i	1.1µM	i	13µM	i
CC(C)[C@H](NC(=O)c1ccccc1)C(=O)OCc1nnc(-c2ccccc2)o1	i	26.7µM	i	i	i
COc1cccc(NC(=O)/C(C#N)=C/c2c(C)n(Cc3ccccc3)c3ccccc23)c1	i	nt	?	i	nt
Cc1c(C(=O)N2CCCCC2)c(S(=O)(=O)NCc2ccccc2Cl)c(C)n1C	i	27µM	i	?	i
O=c1[nH]c2ccc(Cl)cc2c(-c2ccccc2)c1N1CCN(CCO)CC1	i	i	i	i	i
COC1=C(OC)C(=O)C(CCCCCCCCCCO)=C(C)C1=O	i	nt	nt	45µM	nt
CCOC(=O)c1ccc2c(c1)C1C=CCC1C(C(=O)O)N2 (stereo unspecified)	20µM	nt	nt	nt	nt
COc1cc(/C=N/n2cnn(Cc3ccccc3Cl)c2=S)cc(OC)c1OC	i	?	i	?	i
CCCC1Nc2ccc(C(=O)O)cc2C2C=CCC12 (stereo unspecified)	i	?	i	i	i
Cc1ccc(OCC(=O)Nc2c(Cl)ccc3nsnc23)cc1C	i	nt	i	i	nt
Cc1cc(C)c(NC(=O)OCCN2CCOCC2)c(C)c1	i	2.7µM	i	i	i
COC(CNC(=O)c1ccc2c(c1)nc(C)n2-c1cccc(C)c1)OC	i	30µM	i	i	i
CN(Cc1ccccc1)C(=S)NC(=O)C1CCCCC1	i	i	i	i	i
COc1ccc(/C=N/NC(=O)/C(=C/c2ccccc2)CCO)cc1	i	26.7µM	i	?	i
Cc1ccccc1NC(=O)CN1C(=O)CSc2ccc(S(=O)(=O)N3CCCCC3)cc21	i	21.2µM	i	i	i
Cc1ccc(C(=O)Nc2ccc(F)cc2)cc1NC1=NC2CS(=O)(=O)CC2S1 (stereo unspecified)	i	i	i	i	i
SMILES	GCN5L2 inh	PLK1 PBD block	USP1-UAF1 inh	VDR inh	PTAP TSG101 blk
COC(=O)C1CCN(c2csc3ccc(C)cc3c2=O)CC1	i	nt	i	i	nt
CC(=O)c1cccc(NC(=O)c2ccc(C)o2)c1	i	30µM	i	i	i
COc1ccc(OC)c(C2=NS(=O)(=O)N(C)C(C(=O)Nc3ccc(C(C)=O)cc3)=C2)c1	i	30µM	?	i	i
Cc1cccc(N2C(=O)CC(Sc3ncn[nH]3)C2=O)c1 (stereo unspecified)	i	27µM	i	i	i
COC(=O)c1ccc(N(C(=O)CNC(=O)c2ccco2)C(C(=O)NC2CCCC2)c2ccco2)cc1 (stereo unspecified)	i	27µM	i	i	i
CC(C)CC1=NN2C(=N)/C(=C\c3coc4ccccc4c3=O)C(=O)N=C2S1	i	i	28µM	79µM	?
Cc1[nH][nH]c(=O)c1C(c1ccc(-c2ccc(C(=O)O)cc2)o1)c1c(C)[nH][nH]c1=O	?	23.8µM	?	?	i
Cc1[nH][nH]c(=O)c1C(c1ccc(-c2ccc(F)cc2)o1)c1c(C)[nH][nH]c1=O	i	23.8µM	?	31.6µM	i
COc1ccc2c(c1OC)C(=O)N1N=C(c3ccc(-c4ccccc4)cc3)CC21 (stereo unspecified)	i	i	i	i	i
